In ChEMBL document CHEMBL3988442, “University of Dundee, Small-Polar-MMV Screening Library” (2021):

Molecular target: T1, Methionyl-tRNA synthetase, putative (Leishmania donovani (strain BPK282A1)) (UniProt E9BF75)
T1 sequence (whole entry): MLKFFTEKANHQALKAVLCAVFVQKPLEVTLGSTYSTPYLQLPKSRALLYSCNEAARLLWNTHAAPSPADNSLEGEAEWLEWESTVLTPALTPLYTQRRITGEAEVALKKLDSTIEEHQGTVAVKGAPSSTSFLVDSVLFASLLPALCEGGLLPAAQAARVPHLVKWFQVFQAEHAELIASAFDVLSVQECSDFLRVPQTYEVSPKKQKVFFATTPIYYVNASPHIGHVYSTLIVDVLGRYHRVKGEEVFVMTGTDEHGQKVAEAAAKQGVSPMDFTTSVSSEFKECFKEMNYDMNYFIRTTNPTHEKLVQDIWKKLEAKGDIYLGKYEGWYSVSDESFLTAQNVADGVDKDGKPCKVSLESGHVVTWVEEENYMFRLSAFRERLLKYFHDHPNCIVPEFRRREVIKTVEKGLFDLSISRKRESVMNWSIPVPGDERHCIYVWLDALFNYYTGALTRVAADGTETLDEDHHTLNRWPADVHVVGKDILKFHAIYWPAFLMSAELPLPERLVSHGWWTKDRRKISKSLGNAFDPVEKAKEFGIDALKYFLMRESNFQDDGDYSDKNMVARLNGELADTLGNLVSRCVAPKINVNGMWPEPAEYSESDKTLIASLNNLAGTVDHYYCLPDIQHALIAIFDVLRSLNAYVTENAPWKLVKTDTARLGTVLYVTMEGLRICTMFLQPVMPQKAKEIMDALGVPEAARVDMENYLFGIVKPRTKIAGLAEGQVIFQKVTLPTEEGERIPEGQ
Assay: Leishmania donovani Methionine tRNA synthetase (LdMetRS):v7. Dose response assay
Type: functional
Design: conc 80 nM, time 150 minutes

CCc1cc2c(NCCCN(C)C)nc(-c3ccccc3)nc2s1
PXC50 (MAX_EFFECT 10.07371007): < 4
PXC50 (MAX_EFFECT 10.55276382): < 4

Cc1nc(NCC(=O)O)c2c3c(sc2n1)CCC3
PXC50 (MAX_EFFECT 4.834605598): < 4
PXC50 (MAX_EFFECT 5.289672544): < 4

CC1CCc2c(Cl)cc(Cl)c(O)c2N1 (stereo not drawn)
PXC50 (MAX_EFFECT 23.76425856): < 3
PXC50 (MAX_EFFECT 24.40604752): < 3

COc1ccc(NC[C@@H](N)CC(C)C)c(Oc2ccc(Cl)cc2)n1
PXC50 (MAX_EFFECT 6.560636183): < 4
PXC50 (MAX_EFFECT 6.651376147): < 4

Fc1cccc(OC[C@@H]2CNCCO2)c1Oc1ccc(Cl)cc1
PXC50 (MAX_EFFECT 6.609808102): < 4
PXC50 (MAX_EFFECT 8.902691511): < 4

COCCN(CC1CC1)c1nc(CCN)nc2sc(C)c(C)c12
PXC50 (MAX_EFFECT 32.65306122): < 4
PXC50 (MAX_EFFECT 36.11111111): < 4

COc1cccc(-c2noc3c2CN(c2ncnc4c2CCC4)CC3)c1
PXC50 (MAX_EFFECT 38.4057971): < 4
PXC50 (MAX_EFFECT 40.13605442): < 4
PXC50 (MAX_EFFECT 45.70928196): < 4

OCCNc1ccnc(Nc2cccc(F)c2)n1
PXC50 (MAX_EFFECT 29.67244701): < 4
PXC50 (MAX_EFFECT 30.83700441): < 4
PXC50 (MAX_EFFECT 32.02479339): < 4

Cn1ncc2c(NCC(F)F)nc(Nc3ccc(F)c(F)c3)nc21
PXC50 (BOTTOM 1.581546444, HILLSLOPE 1.045254628, MAX_EFFECT 85.66037736, TOP 91.59899261): 5.09
PXC50 (BOTTOM 2.845790401, HILLSLOPE 0.765565912, MAX_EFFECT 91.60305344, TOP 108.0932569): 4.86
PXC50 (BOTTOM 5.50929664, HILLSLOPE 0.80038345, MAX_EFFECT 90.35087719, TOP 108.0671509): 4.81

O=S(=O)(NCCO)c1cccnc1Nc1cccc(C(F)(F)F)c1
PXC50 (MAX_EFFECT 4.933586338): < 4
PXC50 (MAX_EFFECT 12.19008264): < 4
PXC50 (MAX_EFFECT 16.29955947): < 4

Cn1ncc2c(NCCO)nc(Nc3cccc(S(N)(=O)=O)c3)nc21
PXC50 (MAX_EFFECT 2.127659574): < 4
PXC50 (MAX_EFFECT 6.392694064): < 4
PXC50 (MAX_EFFECT 11.50943396): < 4

O=C(NCC1(O)CCC(F)(F)CC1)c1cc(=O)c2cc(F)cc(O)c2o1
PXC50 (MAX_EFFECT 4.030710173): < 4
PXC50 (MAX_EFFECT 10.04784689): < 4

CC(C)Nc1nc(Nc2ccc(F)c(F)c2)nc2c1cnn2C
PXC50 (BOTTOM 6.912856457, HILLSLOPE 1.265127605, MAX_EFFECT 60.96491228, TOP 58.85327881): 5.32
PXC50 (BOTTOM 8.026516696, HILLSLOPE 1.466204418, MAX_EFFECT 55.47073791, TOP 58.34935066): 5.27
PXC50 (BOTTOM 8.495247693, HILLSLOPE 1.610767227, MAX_EFFECT 62.64150943, TOP 64.37148882): 5.22

OCCCNc1ccnc(Nc2cccc(C(F)(F)F)c2)n1
PXC50 (BOTTOM -1.471323434, HILLSLOPE 0.842843203, MAX_EFFECT 51.77570093, TOP 92.13190163): 4.16
PXC50 (BOTTOM -3.274011796, HILLSLOPE 1.62633592, MAX_EFFECT 57.93991416, TOP 100.0): 4.09
PXC50 (MAX_EFFECT 49.40617577): < 4

OCCCNc1nccc(Nc2cccc(C(F)(F)F)c2)n1
PXC50 (MAX_EFFECT 6.834532374): < 4
PXC50 (MAX_EFFECT 6.86695279): < 4
PXC50 (MAX_EFFECT 9.976247031): < 4

Cn1ncc2c(NCCO)nc(Nc3ccccc3)nc21
PXC50 (MAX_EFFECT 42.26415094): < 4
PXC50 (MAX_EFFECT 47.32824427): < 4
PXC50 (MAX_EFFECT 49.56140351): < 4

CN(C)c1nc2c(c(N3CCc4ccccc4C3)n1)CCNC2
PXC50 (BOTTOM 4.386431105, HILLSLOPE 1.427859325, MAX_EFFECT 80.85808581, TOP 100.0): 4.37
PXC50 (BOTTOM 4.719660638, HILLSLOPE 1.487233723, MAX_EFFECT 73.91304348, TOP 100.0): 4.28
PXC50 (BOTTOM 4.739489756, HILLSLOPE 1.201717489, MAX_EFFECT 56.63082437, TOP 100.0): 4.07

Cc1cc(Nc2nc(NCCO)c3cnn(C)c3n2)cc(C(F)(F)F)c1
PXC50 (MAX_EFFECT 17.18061674): < 4
PXC50 (MAX_EFFECT 18.76208897): < 4
PXC50 (MAX_EFFECT 22.9338843): < 4

NS(=O)(=O)c1cccnc1Nc1cc(F)cc(C(F)(F)F)c1
PXC50 (MAX_EFFECT 3.956834532): < 4
PXC50 (MAX_EFFECT 8.551068884): < 4
PXC50 (MAX_EFFECT 8.583690987): < 4

CN(C)C(=O)CNC(=O)c1ccc2ccc(N(C)CC3CC3)n2c1
PXC50 (MAX_EFFECT 21.76870748): < 4
PXC50 (MAX_EFFECT 29.90654206): < 4

Cc1nc(Cc2ccc(F)cc2)cc(C2COCCN2)n1 (stereo not drawn)
PXC50 (BOTTOM 2.29407011, HILLSLOPE 1.165905826, MAX_EFFECT 59.72222222, TOP 100.0): 4.12
PXC50 (BOTTOM 7.218737982, HILLSLOPE 1.406075807, MAX_EFFECT 57.71812081, TOP 100.0): 4.05
PXC50 (MAX_EFFECT 41.7677643): < 4

COCCNc1nc(-c2cccnc2)nc2sc3c(c12)CCCC3
PXC50 (MAX_EFFECT 11.84210526): < 4
PXC50 (MAX_EFFECT 12.5): < 4

CCOCCN(CCOCC)c1nc(C)nc2sccc12
PXC50 (MAX_EFFECT 12.27154047): < 4
PXC50 (MAX_EFFECT 15.66579634): < 4

Cc1cnn(CCNCc2c(C)nn(CCO)c2C)c1
PXC50 (MAX_EFFECT 2.721088435): < 4
PXC50 (MAX_EFFECT 5.072463768): < 4
PXC50 (MAX_EFFECT 8.23117338): < 4

O=C(CCNC(=O)c1ccccc1F)NCCNc1cccnc1
PXC50 (MAX_EFFECT 3.623188406): < 4
PXC50 (MAX_EFFECT 4.761904762): < 4
PXC50 (MAX_EFFECT 5.779334501): < 4

COc1cc(Nc2nc(NCCO)c3cnn(C)c3n2)cc(C(F)(F)F)c1
PXC50 (MAX_EFFECT 10.13215859): < 4
PXC50 (MAX_EFFECT 10.95041322): < 4
PXC50 (MAX_EFFECT 12.18568665): < 4
